GDH-TPI inh = GDH-TPI coupling enzyme inhibitors, primary screen, artefact control for M. tuberculosis FBA inhibitor project, biochemical, absorbance, full deck. inhibition, % at 4.8 µM. actives 1.2% (n = 360,000). GDH-TPI coupled enzyme counterscreen, NADH absorbance; in the data active = inhibition above about 30%
VHR inh abs = VHR1 phosphatase inhibitors, primary screen, biochemical, absorbance, uHTS | AID 1654, 2009 | recombinant VHR phosphatase, pNPP absorbance | Dual specificity protein phosphatase 3 (Homo sapiens), P51452 | inhibition, % at 13.3 µM | actives 0.52% (n = 290,000); in the data active = inhibition above about 50%
Target sequence (P51452 whole entry, looked up): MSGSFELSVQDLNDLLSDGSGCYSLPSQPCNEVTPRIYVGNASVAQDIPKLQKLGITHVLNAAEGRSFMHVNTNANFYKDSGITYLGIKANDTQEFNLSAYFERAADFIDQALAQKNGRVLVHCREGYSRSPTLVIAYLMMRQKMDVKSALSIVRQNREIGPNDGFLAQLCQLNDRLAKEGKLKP
FBA Mtb inh = Mtb FBA enzyme inhibitors, primary screen, biochemical, fluorescence, strain H37Rv. actives 2.3% (n = 360,000). inhibition, % at 1 µM. Fructose-bisphosphate aldolase (Mycobacterium tuberculosis (strain ATCC 25618 / H37Rv)), …. purified M. tuberculosis FBA, fluorescence read-out; in the data active = inhibition above about 27%
Target sequence (P9WQA3 whole entry, looked up): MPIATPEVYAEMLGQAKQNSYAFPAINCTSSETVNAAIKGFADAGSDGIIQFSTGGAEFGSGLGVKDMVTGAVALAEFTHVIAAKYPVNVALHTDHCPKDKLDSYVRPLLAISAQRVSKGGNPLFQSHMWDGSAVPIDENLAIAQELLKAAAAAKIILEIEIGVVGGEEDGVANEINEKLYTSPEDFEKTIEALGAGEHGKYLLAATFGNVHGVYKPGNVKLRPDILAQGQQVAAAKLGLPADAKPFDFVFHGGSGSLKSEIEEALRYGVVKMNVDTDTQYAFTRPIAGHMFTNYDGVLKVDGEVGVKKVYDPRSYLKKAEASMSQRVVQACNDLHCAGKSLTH
Mtb betalactam = beta-lactam sensitization of Mtb H37Rv, H37Rv | M. tuberculosis H37Rv growth with meropenem, percent inhibition | inhibition, % at 25 µM | actives 0.27% (n = 330,000); call rule not given here;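 note: growth measured after seven days incubation then overnight dye step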
Mtb hypoxia inh = PubChem AID 1159583; M. tuberculosis hypoxia-regulated fluorescent reporter, fluorescence; fluorescence inhibition, % (test concentration not listed); actives 0.1% (n = 300,000); in the data active = fluorescence inhibition mostly above about 23%, no sharp cut-off; inactive = mostly below about 17%
A number is an active result; n = inactive; u = inconclusive; x = no result shown; + = active, no number. In the library only some 3.6% were active in any assay of this set; here they are far more common.

SMILES	GDH-TPI inh	VHR inh abs	FBA Mtb inh	Mtb betalactam	Mtb hypoxia inh
COc1ccc(NS(=O)(=O)c2ccc(S(=O)(=O)N3CCCC3)cc2)cc1	n	n	n	n	x
CC=CC=CC(=O)Nc1cccc(C2=NOC3(C2)CC(C(N)=O)N(C(=O)c2cc([N+](=O)[O-])cc([N+](=O)[O-])c2)C3)c1 (stereo unspecified)	x	x	x	x	57
NC(=S)N/N=C/c1ccc(/C=N/NC(N)=S)cc1	111	n	n	x	x
Cn1c(=O)c2cc(NC(=O)Cc3ccccc3F)ccc2n1Cc1ccc(Cl)cc1	n	x	133	x	x
C=C(C)COc1ccc2c(C)c(CC(=O)N3C[C@H]4C[C@@H](C3)c3cccc(=O)n3C4)c(=O)oc2c1	n	n	114	n	x
COc1cc(C=NNc2ccc([N+](=O)[O-])cc2S(=O)(=O)N2CCOCC2)cc(OC)c1OC	x	x	x	x	n
O=S(=O)(c1ccccc1)[C@@]1(c2ccc(Br)cc2)CC2ON=C(c3ccccc3)C2C1 (stereo partly specified)	x	x	x	x	n
CCOC(=O)Nc1ccc2c(c1)N(C(=O)CCN(CC)CC)c1ccccc1CC2	n	50	n	n	n
CCOC(=O)c1sc(NC(=O)c2ccc(C)o2)nc1C	n	n	n	n	n
NC(=O)C1CC2(CC(c3cccc(NC(=O)C4CCC(=O)N4)c3)=NO2)CN1C(=O)Cc1ccc([N+](=O)[O-])cc1 (stereo unspecified)	x	x	x	x	n
Cc1cc(=O)oc2c3c(cc(OCC(=O)N4CCC[C@H]4C(=O)O)c12)OC(C)(C)CC3	n	n	+	n	x
COc1cc2c(cc1O)C1Cc3cc(OC)c(OC)cc3C(C2)N1C (stereo unspecified)	x	x	x	x	n
Nc1nnc(CC(=O)N/N=C/c2ccc(-c3ccc(Cl)cc3Cl)o2)s1	38	n	n	n	x
N#CCSc1nc2cc(C(=O)N3CCC(C(N)=O)CC3)ccc2c2nc3ccccc3n12	32	n	n	n	n
COc1ccc(/C=C/C(=O)NC(=S)Nc2ccc(S(=O)(=O)Nc3cc(OC)ncn3)cc2)cc1	n	n	n	x	n
Cc1cccc(-n2c(C)cc(/C=N/NC(=O)c3ccc(CN4CCOCC4)cc3)c2C)c1	45	n	n	n	x
COc1cc(C2NC(=O)NC(c3ccccc3)=C2C(C)=O)c(Cl)cc1OCC(=O)O (stereo unspecified)	n	n	n	n	n
Cc1ccnc(NC(=O)/C=C/c2cccs2)c1	31	n	n	n	n
CN(C)CCCNS(=O)(=O)c1ccc(NC2CCCCCC2)c([N+](=O)[O-])c1	n	52.0	n	n	n
CN1C(=O)NC(c2ccc(O)cc2)C(C(=O)c2cccs2)C1(O)C(F)(F)F (stereo unspecified)	43	n	n	n	n
C(=N\Nc1nc2ccccc2s1)/c1ccco1	42	n	n	n	x
CCN(CC)c1ccc(C=C2C(=O)N(C)C(=S)N(C)C2=O)o1	n	n	n	n	46
CN1CC2C3C(=O)N(Cc4ccccc4)C(=O)C3[C@](C)(C1=O)N2C(=O)c1ccc(Cl)cc1 (stereo partly specified)	x	x	x	x	n
CCOC(=O)N1CCN(Cc2c(F)cccc2F)CC1	n	n	n	n	n
COC(=O)NN=Cc1cc(C)n(-c2ccccc2)c1C	x	x	x	x	n
SMILES	GDH-TPI inh	VHR inh abs	FBA Mtb inh	Mtb betalactam	Mtb hypoxia inh
C#CCNC(=O)C1=CC(C2CCCCC2)CC(OCc2ccc(CO)cc2)O1 (stereo unspecified)	x	x	x	x	n
Cc1ccc(-c2nc3cc(NC(=O)C(C)C)ccc3o2)cc1	n	n	181	n	x
O=C(Nc1ccccn1)c1ccc(Br)c(S(=O)(=O)N2CCCC2)c1	n	n	n	n	n
COc1cc(C(=O)NNC(=O)/C=C/c2ccccc2)cc(OC)c1OC	n	x	n	n	n
N#Cc1cccc(CN2CCC(=O)N(C(CO)Cc3ccccc3)CC2)c1 (stereo unspecified)	x	x	x	x	n
Nc1nc(SCC(=O)N2N=C3/C(=C/c4ccco4)CCCC3C2c2ccco2)n[nH]1 (stereo unspecified)	35	n	n	n	x
CN1C(=O)C(=Cc2ccc(N3CCCCC3)o2)C(=O)N(C)C1=S	n	n	n	n	x
Cn1cnc2c(N/N=C/c3cccs3)ncnc21	39	n	n	n	x
CC(C)(C)CC(=O)Nc1ccc(-c2cn3cccnc3n2)cc1	n	n	+	n	n
O=[N+]([O-])c1ccc(NN=Cc2ccco2)nc1	33	x	n	x	n
Nc1ccc(Oc2ccc([N+](=O)[O-])cc2[N+](=O)[O-])cc1	33	n	n	n	n
Cc1nn(-c2ccccc2)c2sc(-c3nnc(SCC(=O)O)o3)cc12	n	n	101	n	n
COc1ccc(C2C=C(c3ccc(C)cc3)Nc3ncnn32)cc1 (stereo unspecified)	n	n	+	x	n
OC1(C#Cc2c(-c3ccsc3)oc3ccc(N4CCOCC4)cc23)CCCCC1	n	x	n	n	n
Cc1ccc(NC=C(C#N)c2ccsc2)cc1C	x	x	x	x	n
COc1ccccc1/C=C/C=N/NC(=O)c1ccncc1	44	n	n	n	x
COc1cc(C(=O)NN=C(C)c2ccc(NC(=O)Cc3ccccc3)cc2)ccc1O	x	x	x	x	n
O=C(Cc1ccccc1[N+](=O)[O-])NN=Cc1cccnc1	x	x	x	x	n
Cc1ccn2c(NC3CCCCC3)c(-c3cccc(SC4CCCCC4)c3)nc2c1	n	x	n	n	x
O=C(Nc1nc2ccccc2[nH]1)c1ccc(S(=O)(=O)N2CCOCC2)cc1	39	n	n	n	n
O=C(CCC(=O)N1CCOCC1)c1ccc(F)cc1	n	n	n	n	n
CCC(C)N1CCN(C(=O)C2CCN(S(=O)(=O)c3c(C)noc3/C=C/c3ccco3)CC2)CC1 (stereo unspecified)	38	n	n	n	n
CCCn1c(C)cc(/C=C(\C#N)C(=O)O)c1C	31	n	n	n	n
COc1ccc(N2C(=O)/C(=C/c3ccc(N(C)C)o3)C(=O)NC2=S)cc1	n	n	n	n	n
CCCCCCn1c(C(C)NC(=O)c2ccco2)nc2ccccc21 (stereo unspecified)	n	54	n	n	x
SMILES	GDH-TPI inh	VHR inh abs	FBA Mtb inh	Mtb betalactam	Mtb hypoxia inh
COc1cc(C=C2NC(=O)NC2=O)cc(Br)c1OCc1ccccc1	x	x	x	x	n
COc1ccccc1/C=C/C=c1sc2nc(=O)c(Cc3ccccc3)nn2c1=O	x	x	x	x	n
COc1ccc(/C(C)=N/N2C(=O)c3ccccc3NC2c2ccc(O)c(OC)c2)cc1 (stereo unspecified)	34.6	n	n	n	x
O=C(O)c1ccc(N=Nc2c(O)[nH]c3ccccc23)cc1	35.0	n	n	n	x
CCC(C)C1COCCS(=O)(=O)N1Cc1ccc(Br)cc1 (stereo unspecified)	x	x	x	x	n
Cc1ccc(S(=O)(=O)Nc2nc3ccccc3nc2N2CCN(c3ccccc3F)CC2)cc1	n	50	n	n	x
Cc1ccc(NC2CCCN(C(=O)CN3C(=O)CSC3=O)C2)cc1C (stereo unspecified)	n	53	n	n	n
Cc1cccc(NC(=O)c2sc(NC(=O)c3ccco3)c(C#N)c2C)c1C	36	n	n	n	n

Bioassay records (PubChem BioAssay)
